Assay [1] concerns the target T1, Serine/threonine-protein kinase D2 (Homo sapiens) (UniProt Q9BZL6).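 Further: mean value of PRKD2 inhibition, from the GSK PKIS screening panel.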
T1 sequence (whole entry): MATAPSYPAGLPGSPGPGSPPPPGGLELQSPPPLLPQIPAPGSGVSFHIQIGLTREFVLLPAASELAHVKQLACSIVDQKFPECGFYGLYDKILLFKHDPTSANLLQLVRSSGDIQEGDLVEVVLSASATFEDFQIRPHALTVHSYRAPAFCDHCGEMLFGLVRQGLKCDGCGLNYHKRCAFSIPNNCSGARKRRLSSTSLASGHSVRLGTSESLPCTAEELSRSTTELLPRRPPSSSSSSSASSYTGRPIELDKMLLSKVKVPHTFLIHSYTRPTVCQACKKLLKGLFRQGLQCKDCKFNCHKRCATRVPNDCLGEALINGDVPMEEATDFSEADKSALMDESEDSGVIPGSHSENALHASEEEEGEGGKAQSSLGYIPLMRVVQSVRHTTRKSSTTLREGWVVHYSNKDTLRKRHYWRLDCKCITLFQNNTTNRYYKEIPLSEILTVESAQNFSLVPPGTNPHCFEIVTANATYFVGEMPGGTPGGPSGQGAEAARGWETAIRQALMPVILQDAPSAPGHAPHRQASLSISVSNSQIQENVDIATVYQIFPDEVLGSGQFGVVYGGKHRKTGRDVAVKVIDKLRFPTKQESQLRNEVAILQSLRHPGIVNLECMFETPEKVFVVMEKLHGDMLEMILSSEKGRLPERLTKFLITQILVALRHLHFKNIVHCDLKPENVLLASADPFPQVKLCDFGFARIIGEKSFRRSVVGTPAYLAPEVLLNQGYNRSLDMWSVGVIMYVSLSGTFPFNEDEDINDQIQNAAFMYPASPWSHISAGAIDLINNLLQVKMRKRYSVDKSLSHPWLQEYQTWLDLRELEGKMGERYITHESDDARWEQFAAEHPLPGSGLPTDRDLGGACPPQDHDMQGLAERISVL
The settings on record: at 1 µM.

Assay [2] deals with T2, Serine/threonine-protein kinase D3 (Homo sapiens) (UniProt O94806).
T2 sequence (whole entry): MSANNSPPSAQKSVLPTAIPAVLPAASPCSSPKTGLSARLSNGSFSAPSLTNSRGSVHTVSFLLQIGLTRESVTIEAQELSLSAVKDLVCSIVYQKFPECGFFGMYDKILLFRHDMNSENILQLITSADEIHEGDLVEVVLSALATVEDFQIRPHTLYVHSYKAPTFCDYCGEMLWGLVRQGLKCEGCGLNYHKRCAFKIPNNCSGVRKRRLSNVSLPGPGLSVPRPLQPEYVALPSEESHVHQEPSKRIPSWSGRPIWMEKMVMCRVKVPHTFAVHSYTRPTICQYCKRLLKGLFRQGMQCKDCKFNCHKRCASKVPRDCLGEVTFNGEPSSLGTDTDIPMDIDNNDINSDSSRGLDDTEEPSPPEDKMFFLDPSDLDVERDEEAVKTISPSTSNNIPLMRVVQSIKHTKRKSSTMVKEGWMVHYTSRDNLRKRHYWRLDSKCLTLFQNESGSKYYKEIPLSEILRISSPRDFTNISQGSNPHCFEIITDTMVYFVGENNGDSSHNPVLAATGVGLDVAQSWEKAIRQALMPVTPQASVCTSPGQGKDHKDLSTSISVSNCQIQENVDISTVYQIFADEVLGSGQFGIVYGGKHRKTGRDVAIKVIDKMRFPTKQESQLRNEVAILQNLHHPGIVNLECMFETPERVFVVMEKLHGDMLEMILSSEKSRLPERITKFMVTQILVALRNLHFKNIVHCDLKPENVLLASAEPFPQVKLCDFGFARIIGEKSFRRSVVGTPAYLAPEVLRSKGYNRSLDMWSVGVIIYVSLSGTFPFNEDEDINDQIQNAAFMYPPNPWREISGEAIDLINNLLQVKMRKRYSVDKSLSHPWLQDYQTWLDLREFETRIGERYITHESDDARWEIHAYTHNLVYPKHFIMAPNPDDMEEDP
The settings on record: at 0.1 µM.

The target in assay [3] is T2, Serine/threonine-protein kinase D3 (Homo sapiens). The settings on record: at 1 µM.
The target of assay [4] is T3, cGMP-dependent protein kinase 1 (Homo sapiens) (UniProt Q13976).
T3 sequence (whole entry): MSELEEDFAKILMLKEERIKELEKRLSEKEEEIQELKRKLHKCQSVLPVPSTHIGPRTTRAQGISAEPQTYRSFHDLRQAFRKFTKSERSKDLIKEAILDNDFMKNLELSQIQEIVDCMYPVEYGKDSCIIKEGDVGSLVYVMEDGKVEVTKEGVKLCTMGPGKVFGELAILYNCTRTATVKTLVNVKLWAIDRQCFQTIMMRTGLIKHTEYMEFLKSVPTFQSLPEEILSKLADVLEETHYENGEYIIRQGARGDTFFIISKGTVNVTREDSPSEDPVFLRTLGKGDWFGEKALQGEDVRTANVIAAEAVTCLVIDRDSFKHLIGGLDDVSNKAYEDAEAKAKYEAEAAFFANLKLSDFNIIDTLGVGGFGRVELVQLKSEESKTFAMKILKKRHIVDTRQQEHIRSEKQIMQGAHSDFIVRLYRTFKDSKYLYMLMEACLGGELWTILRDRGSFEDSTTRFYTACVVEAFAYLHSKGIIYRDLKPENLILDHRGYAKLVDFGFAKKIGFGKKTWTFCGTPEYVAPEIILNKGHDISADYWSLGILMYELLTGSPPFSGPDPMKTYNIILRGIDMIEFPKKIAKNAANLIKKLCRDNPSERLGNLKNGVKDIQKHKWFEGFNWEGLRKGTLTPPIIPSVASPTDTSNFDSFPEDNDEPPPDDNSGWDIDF
The settings on record: at 0.1 µM.

Assay [5] concerns the target T3, cGMP-dependent protein kinase 1 (Homo sapiens). The settings on record: at 1 µM.
Assay [6] deals with T4, cGMP-dependent protein kinase 2 (Homo sapiens) (UniProt Q13237).
T4 sequence (whole entry): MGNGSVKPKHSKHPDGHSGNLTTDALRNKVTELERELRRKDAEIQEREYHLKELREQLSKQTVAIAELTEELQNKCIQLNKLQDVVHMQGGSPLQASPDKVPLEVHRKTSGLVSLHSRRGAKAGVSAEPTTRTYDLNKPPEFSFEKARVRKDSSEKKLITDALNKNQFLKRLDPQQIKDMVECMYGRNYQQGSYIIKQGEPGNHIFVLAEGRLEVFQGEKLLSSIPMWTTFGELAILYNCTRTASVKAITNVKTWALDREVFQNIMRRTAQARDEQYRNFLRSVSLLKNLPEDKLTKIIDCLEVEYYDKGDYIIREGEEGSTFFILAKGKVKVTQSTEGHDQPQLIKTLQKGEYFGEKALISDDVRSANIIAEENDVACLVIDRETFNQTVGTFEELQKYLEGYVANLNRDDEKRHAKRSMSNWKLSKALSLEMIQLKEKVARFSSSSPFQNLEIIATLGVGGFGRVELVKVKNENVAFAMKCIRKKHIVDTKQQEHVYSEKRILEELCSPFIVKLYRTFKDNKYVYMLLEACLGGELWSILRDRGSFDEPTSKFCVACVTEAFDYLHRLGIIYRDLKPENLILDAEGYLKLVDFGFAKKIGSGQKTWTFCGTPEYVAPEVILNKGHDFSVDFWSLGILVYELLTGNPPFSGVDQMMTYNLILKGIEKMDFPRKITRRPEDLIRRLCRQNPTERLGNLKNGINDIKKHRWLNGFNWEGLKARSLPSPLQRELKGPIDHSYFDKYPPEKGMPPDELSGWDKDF
The settings on record: at 0.1 µM.

The target in assay [7] is T4, cGMP-dependent protein kinase 2 (Homo sapiens). The settings on record: at 1 µM.
Assay [8] concerns the target T5, cAMP-dependent protein kinase catalytic subunit PRKX (Homo sapiens) (UniProt P51817).
T5 sequence (whole entry): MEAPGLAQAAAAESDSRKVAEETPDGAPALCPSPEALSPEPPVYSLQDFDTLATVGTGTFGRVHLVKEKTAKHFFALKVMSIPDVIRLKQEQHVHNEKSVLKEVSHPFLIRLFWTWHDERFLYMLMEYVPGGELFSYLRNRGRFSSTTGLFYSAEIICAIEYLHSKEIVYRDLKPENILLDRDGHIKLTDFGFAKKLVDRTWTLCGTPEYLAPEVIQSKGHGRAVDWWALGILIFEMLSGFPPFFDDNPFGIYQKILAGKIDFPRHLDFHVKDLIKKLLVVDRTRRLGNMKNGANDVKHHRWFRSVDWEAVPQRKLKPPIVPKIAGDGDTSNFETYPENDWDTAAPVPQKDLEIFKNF
The settings on record: at 0.1 µM.

For assay [9], the target named is T5, cAMP-dependent protein kinase catalytic subunit PRKX (Homo sapiens). The settings on record: at 1 µM.
The target of assay [10] is Rho-associated protein kinase 1 (Homo sapiens) (UniProt Q13464). The settings on record: at 0.1 µM.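 Further: values are mean percent inhibition of ROCK1.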
Rho-associated protein kinase 1 (Homo sapiens), sequence (Q13464 2-1354 limits assumed): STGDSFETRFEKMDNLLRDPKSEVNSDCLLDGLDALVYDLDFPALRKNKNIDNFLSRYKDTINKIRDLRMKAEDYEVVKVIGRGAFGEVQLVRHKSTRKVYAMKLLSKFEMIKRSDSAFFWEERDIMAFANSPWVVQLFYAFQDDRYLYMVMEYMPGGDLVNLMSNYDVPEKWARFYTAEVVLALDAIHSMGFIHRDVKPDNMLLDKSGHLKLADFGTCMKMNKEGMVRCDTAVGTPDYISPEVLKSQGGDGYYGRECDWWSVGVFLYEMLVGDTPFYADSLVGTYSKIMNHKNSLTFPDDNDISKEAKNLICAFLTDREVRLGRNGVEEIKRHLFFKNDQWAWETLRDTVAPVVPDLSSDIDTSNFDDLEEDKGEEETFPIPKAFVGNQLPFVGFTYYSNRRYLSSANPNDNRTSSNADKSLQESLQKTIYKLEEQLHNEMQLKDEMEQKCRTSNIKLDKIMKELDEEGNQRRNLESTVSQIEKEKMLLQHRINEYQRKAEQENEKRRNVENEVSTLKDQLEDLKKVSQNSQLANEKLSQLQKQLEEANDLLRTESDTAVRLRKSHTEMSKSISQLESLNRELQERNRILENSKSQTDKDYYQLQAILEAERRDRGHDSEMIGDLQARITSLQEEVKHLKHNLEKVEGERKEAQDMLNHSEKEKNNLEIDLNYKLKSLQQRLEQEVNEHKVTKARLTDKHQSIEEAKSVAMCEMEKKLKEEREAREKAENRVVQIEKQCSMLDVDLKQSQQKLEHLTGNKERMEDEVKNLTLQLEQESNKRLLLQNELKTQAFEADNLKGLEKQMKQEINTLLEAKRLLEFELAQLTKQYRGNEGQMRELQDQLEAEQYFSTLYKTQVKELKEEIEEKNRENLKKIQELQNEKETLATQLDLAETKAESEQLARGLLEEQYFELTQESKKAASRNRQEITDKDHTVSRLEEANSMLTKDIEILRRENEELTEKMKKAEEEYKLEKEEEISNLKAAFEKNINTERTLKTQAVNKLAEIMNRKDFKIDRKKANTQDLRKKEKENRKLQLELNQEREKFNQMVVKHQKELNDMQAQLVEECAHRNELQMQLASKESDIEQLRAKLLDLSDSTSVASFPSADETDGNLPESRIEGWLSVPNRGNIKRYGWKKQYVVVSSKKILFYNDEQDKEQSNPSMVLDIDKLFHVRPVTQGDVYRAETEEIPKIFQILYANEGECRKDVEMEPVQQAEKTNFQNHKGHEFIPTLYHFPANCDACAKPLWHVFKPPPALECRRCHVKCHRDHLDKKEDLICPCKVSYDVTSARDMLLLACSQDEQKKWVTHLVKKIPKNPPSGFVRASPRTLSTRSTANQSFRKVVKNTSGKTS

For eight compounds, inhibition results are on record in ChEMBL document CHEMBL1961873, “Compounds: GSK PKIS; Assays: Nanosyn kinase panel” (2012).

Consider `Cc1cccc(Nc2ncc(-c3ccccc3)o2)c1`, for which the inhibition in assay [1] amounted to 3.61%; in assay [2], 2.84%; in [3], 4.5%; in assay [4], 5.35%; in assay [5] it was 11.3%; in assay [6] it was 6.06%. Further, the inhibition in assay [7] was found to be 10.7%; in assay [8] it was 11.3%; in assay [9] it was 12%; in [10], 1.64%.

As for `COC(=O)c1sc(-n2cnc3cc(OC)c(OC)cc32)cc1OCc1ccccc1C(F)(F)F`, the inhibition in [1] is 5.96%; in assay [2] it was 4.17%; in assay [3], 5.73%; in [4], 2.01%; in [5], 4.24%; in [6], 1.58%. For the same compound, the inhibition in assay [7] was 3.35%; in assay [8] it was -0.14%; in assay [9] it was 0.19%; in assay [10], 0.1%.

`CNC(=O)c1cc(-c2ccc(F)cc2)cc(-c2ccc(S(=O)(=O)N3CCCC3)cc2)c1N`: the inhibition in [1] worked out at 1.98%; in [2], 3.24%; in [3] it was 3.34%; in assay [4], 1.61%; in assay [5], 2.76%; in assay [6], 1.41%. Besides, the inhibition in [7] worked out at 0.53%; in assay [8], 2.59%; in assay [9], 1.29%; in assay [10] it was 1.6%.

As to `NS(=O)(=O)c1ccc(Nc2ncc(-c3ccccc3)o2)cc1`, the inhibition amounted to 5.55% in assay [1]; 3.51% in assay [2]; 5.97% in assay [3]; 1.9% in assay [4]; 4.85% in assay [5]; 2.69% in assay [6]. Moreover, the inhibition in assay [7] was determined as 3.98%; in assay [8], 2.08%; in assay [9], 2.5%; in [10] it was 0.63%.

For the compound `CCN1CCC(CC(=O)Nc2n[nH]c3nnc(-c4cccc(F)c4F)cc23)CC1`, the inhibition in assay [1] stood at 2.99%; in assay [2] it was 1.54%; in [3], 2.01%; in assay [4], 1.07%; in assay [5], 0.47%; in assay [6] it was 1.64%. For the same compound, the inhibition in assay [7] was determined as 2.03%; in [8], 0.36%; in assay [9], 0.65%; in [10], 0.26%.

Turning to `CC(=O)Nc1cccc(C#Cc2cncnc2Nc2ccc(OCc3cccc(F)c3)c(Cl)c2)c1`, the inhibition in [1] came to 3.79%; in assay [2], 2.13%; in assay [3] it was 2.46%; in assay [4] it was 3.13%; in assay [5], 3.55%; in [6], 2.86%. For the same compound, the inhibition in assay [7] came to 1.98%; in [8], 1.66%; in assay [9] it was 1.17%; in assay [10], 1.07%.

With `CCn1c(-c2nonc2N)nc2c(C#CC(C)(C)O)nc(OC[C@H](N)c3ccccc3)cc21`, the inhibition is 25.6% in assay [1]; 5.89% in [2]; 28.6% in assay [3]; 23.8% in assay [4]; 71.3% in [5]; 56.9% in [6]. The inhibition in [7] worked out at 78.8%; in [8] it was 84.2%; in assay [9], 87.1%; in assay [10], 2.85%.

For the compound `Cc1cccc2c1NC(=O)/C2=N\Nc1ccc(S(N)(=O)=O)cc1`, the inhibition in [1] came to 3.1%; in assay [2], 3.5%; in assay [3], 3.85%; in assay [4], 0.72%; in assay [5] it was 2.94%; in [6], 3.15%. Further, the inhibition worked out at 3.38% in assay [7], 1.15% in [8], 2.2% in [9] and 1.31% in assay [10].
